{"source": "ChEMBL document CHEMBL3988442", "about": "“University of Dundee, Small-Polar-MMV Screening Library” (2021)", "note": "The whole screen tested about 48,000 compounds, of which about 13,000 (27%) showed an effect of 50% or more. Some of the results follow."}
{"tested_on": "Wolbachia pipientis", "experiment": "Anti-Wolbachia Cell-Based Screen", "assay_type": "functional", "parameters": "scale not given: in the data most compounds retested in dose-response had high values", "settings": "5 µM", "units": {"Percent Effect": "%"}}
{"smiles": "Cc1nc(C(=O)N2CC(C)Sc3ccccc32)cs1", "note": "(stereo not given)", "Percent Effect": -0.9397}
{"smiles": "CC(C)c1nc(-c2cc(C(=O)NCCN(C)C)c3ccccn23)cs1.O=C(O)C(F)(F)F", "Percent Effect": -4.099}
{"smiles": "CN(Cc1ncc(-c2ccccc2)o1)C1CCCN(c2cccnn2)C1", "note": "(stereo not given)", "Percent Effect": 2.582}
{"smiles": "Cc1ccccc1Oc1ncccc1CNC1CCC1", "Percent Effect": -4.424}
{"smiles": "CCn1cc(S(=O)(=O)Nc2ccc3[nH]c(C4CCC4)nc3c2)cn1", "Percent Effect": -33.9}
{"smiles": "CC(C)(C)c1ccc2c(c1)CCN2C(=O)c1ccc(=O)[nH]n1", "Percent Effect": -4.388}
{"smiles": "CCC(=O)Nc1ccc2c(ccn2CCOC)c1", "Percent Effect": 8.893}
{"smiles": "Cc1cnn(CC2CN(Cc3nnc(C(C)C)o3)CCO2)c1", "note": "(stereo not given)", "Percent Effect": 101.2}
{"smiles": "CCN(CC)C(=O)CNC(=O)c1c[nH]c2ccc(OC)cc12", "Percent Effect": -4.616}
{"smiles": "CC(NC(=O)N(C)Cc1cnn(C)c1)c1nncn1C", "note": "(stereo not given)", "Percent Effect": -30.3}
{"smiles": "CCC(Nc1nc(C)nc2c1cnn2C)c1ncnn1CC", "note": "(stereo not given)", "Percent Effect": 13.02}
{"smiles": "COc1ccc(S(=O)(=O)N2CCN(C)c3ncccc3C2)cc1.O=C(O)C(F)(F)F", "Percent Effect": 100.8}
{"smiles": "Cn1ncnc1NCc1ccccc1Cl", "Percent Effect": 98}
{"smiles": "Cc1nc(C)c(CC(=O)N2CCC(c3ccn4nccc4n3)CC2)s1", "Percent Effect": 148.4}
{"smiles": "Cc1nc(O)c2nnn(C[C@H]3CCCN3C(=O)c3ccccc3F)c2n1", "Percent Effect": 81.62}
{"smiles": "O=C(CN1CCC(C(=O)c2cc(F)ccc2F)CC1)NC1CC1", "Percent Effect": -20.5}
{"smiles": "CC(C)N(C)C(=O)CSCc1ccc(S(=O)(=O)N(C)C)o1", "Percent Effect": -4.323}
{"smiles": "CN(C)S(=O)(=O)N1CCC(Cn2cccn2)CC1", "Percent Effect": 2.027}
{"smiles": "CCc1nnsc1C(=O)N1CCOC(c2nc(C(C)C)n[nH]2)C1", "note": "(stereo not given)", "Percent Effect": 112.8}
{"smiles": "Cc1cc(CN2CCc3nc(-c4ccncc4)nc(O)c3CC2)c(C)s1", "Percent Effect": 125}
{"smiles": "Cc1n[nH]c(C2CN(C(=O)Cn3ccccc3=O)CCO2)n1", "note": "(stereo not given)", "Percent Effect": -1.768}
{"smiles": "CC(C)N(C)Cc1cnc2n1CCN(Cc1cccc(F)c1)C2.O=C(O)C(F)(F)F.O=C(O)C(F)(F)F", "Percent Effect": 118.2}
{"smiles": "CC(CNC(=O)c1cccc(-n2cccn2)c1)Cn1ccnc1", "note": "(stereo not given)", "Percent Effect": -7.057}
{"smiles": "COCC[C@]1(O)CCN(C(=O)c2cnn(C)c2)C[C@H]1C", "Percent Effect": -13.07}
{"smiles": "CCCC(C)C(=O)N1CCC(c2cc(N3CCOCC3)nc(C)n2)CC1", "note": "(stereo not given)", "Percent Effect": 8.426}
{"smiles": "OCCNC1CCc2cc3c(cc21)OCCO3", "note": "(stereo not given)", "Percent Effect": -2.778}
{"smiles": "CCC(C)(C)NC(=O)c1ncn2c1CN(C)S(=O)(=O)c1ccccc1-2.O=C(O)C(F)(F)F", "Percent Effect": 117.1}
{"smiles": "CCOC(=O)C1CCN(C(=O)CN2CCCC2c2cc(C)no2)CC1", "note": "(stereo not given)", "Percent Effect": -7.861}
{"smiles": "O=C1N[C@@H]2CCN(C(=O)C3CC3)[C@@H]2C(=O)N1c1ccccc1", "Percent Effect": -5.528}
{"smiles": "O=C(CCCn1cncn1)N1CCC2(CC1)[C@H](O)C[C@@H]2OCCO", "Percent Effect": -4.804}
{"smiles": "Cl.NC(=O)C1CN(c2ccc(F)cc2)CCN1", "note": "(stereo not given)", "Percent Effect": 113.5}
{"smiles": "CN(C)CC(=O)N1Cc2nc(C(=O)N3CCCN(C)CC3)oc2C1", "Percent Effect": 106}
{"smiles": "Cc1ncnc2c1CCN(C(=O)c1cccn1C)CC2", "Percent Effect": -19.88}
{"smiles": "Cc1nnc([C@@H]2CCO[C@@H]3CCN(C(=O)Cc4ccsc4)C[C@@H]32)o1", "Percent Effect": -11.03}
{"smiles": "CC1COCCN1Cc1nc(-c2ccc(F)cc2)no1", "note": "(stereo not given)", "Percent Effect": 110.9}
{"smiles": "O=C(C1CSc2ccccc2O1)N1CCN(CCO)CC1", "note": "(stereo not given)", "Percent Effect": -0.8425}
{"smiles": "Cc1[nH]nc(CCC(=O)N2CCc3ncnc(NCCO)c3CC2)c1C", "Percent Effect": 77.14}
{"smiles": "O=C1NCC(c2ccc(F)cc2)Cc2[nH]c(CCN3CCCC3)nc21", "note": "(stereo not given)", "Percent Effect": 95.37}
{"smiles": "COc1c(C2CCCN2Cc2cn3ccsc3n2)c(C)nn1C", "note": "(stereo not given)", "Percent Effect": 3.624}
{"smiles": "Cc1cn2nc(N3CCCCC3Cn3cccn3)sc2n1", "note": "(stereo not given)", "Percent Effect": 120.6}
{"smiles": "O=C(C1CC1)N1CCC(c2nc(O)c3c(n2)CN(C2CCCC2)CC3)C1", "note": "(stereo not given)", "Percent Effect": 78.69}
{"smiles": "CC(C)n1cnnc1CNC(=O)CCCOc1ccccc1F", "Percent Effect": -11.73}
{"smiles": "CCCc1nccn1-c1ccc(C(C)O)cc1", "note": "(stereo not given)", "Percent Effect": -9.636}
{"smiles": "Cn1c(CN2CCCCCC2)cc(=O)c(O)c1CN1CCCC1", "Percent Effect": 177.4}
{"smiles": "NS(=O)(=O)c1ccc(CC(=O)N2CCCC(n3cccn3)C2)cc1", "note": "(stereo not given)", "Percent Effect": -6.435}
{"smiles": "CCC(C)(NC(=O)CCN1CCOC1=O)C(=O)OC", "note": "(stereo not given)", "Percent Effect": -2.045}
{"smiles": "Cc1nccn1CCCC(=O)N1CCC(N(C)c2cccnn2)CC1", "Percent Effect": 114.4}
{"smiles": "CC(C)CC(N)C1=N/C(=C2\\N=CN=N2)NO1", "note": "(stereo not given)", "Percent Effect": -1.816}
{"smiles": "Cc1cc(N2CCN(C(=O)c3cc(Cl)c[nH]3)CC2)nc(C(C)C)n1", "Percent Effect": -12.01}
{"smiles": "Cc1ccc(CN2CCC(Cc3nnc(CO)n3C)CC2)cc1C", "Percent Effect": -13.27}
{"smiles": "Cc1cnc(N2CCC3(CC2)CC3CN(C)Cc2cccnc2)nc1.O=C(O)C(F)(F)F.O=C(O)C(F)(F)F", "note": "(stereo not given)", "Percent Effect": 2.289}
{"smiles": "N#Cc1ccccc1CN1CCCCC1Cn1cncn1", "note": "(stereo not given)", "Percent Effect": 7.073}
{"smiles": "CCC1(CO)CCCN(c2ncccc2C#N)C1", "note": "(stereo not given)", "Percent Effect": 13.06}
{"smiles": "COc1c(Br)cccc1CCNC(=O)c1ncoc1C", "Percent Effect": -6.421}
{"smiles": "CN(C)c1cccc(C(=O)N2CCCc3cc(OC(F)(F)F)ccc32)c1", "Percent Effect": 5.74}
{"smiles": "CC(C)N(Cc1cccnc1)C(=O)CSc1ccc(C#N)cc1", "Percent Effect": -11.42}
{"smiles": "CN(C)Cc1nc2c(o1)CN(S(=O)(=O)c1cccs1)C2.O=C(O)C(F)(F)F", "Percent Effect": 113.1}
{"smiles": "Cc1nc2ccc(-n3ncnc3[C@@H]3CCCN3S(C)(=O)=O)cc2s1", "Percent Effect": -0.8415}
{"smiles": "CC(=O)c1cc(C(=O)NC2(c3ccc(Br)cc3)CC2)n(C)c1", "Percent Effect": -0.634}
{"smiles": "CNC(=O)[C@@H]1C[C@@H](NC(=O)Cc2cccs2)CN1C1CCOCC1", "Percent Effect": 0.5082}
{"smiles": "N#CCCn1nc(C(F)(F)F)c2c1CCC2", "Percent Effect": 109.3}
{"smiles": "CC(c1ccco1)N(C)Cc1nc2c(cnn2C)c(=O)[nH]1", "note": "(stereo not given)", "Percent Effect": 2.011}
{"smiles": "CCCN1Cc2ccccc2CC1C(=O)NC", "note": "(stereo not given)", "Percent Effect": -1.794}
{"smiles": "Cc1nnc(NC(=O)NCCCN2CCC(C(N)=O)CC2)s1", "Percent Effect": 105}
{"smiles": "Cc1ccc(N2CCCN(C(=O)c3cccc4c3ccn4C)CC2)nn1", "Percent Effect": -26.18}
{"smiles": "Cc1cccc(CN2CC[C@H]3O[C@H](C(=O)Nc4cnccn4)CC[C@H]32)n1.O=C(O)C(F)(F)F.O=C(O)C(F)(F)F", "Percent Effect": 108.3}
{"smiles": "COC(=O)CC(NC(=O)c1cccc(N2CCCC2=O)c1)c1cccs1", "note": "(stereo not given)", "Percent Effect": 6.294}
{"smiles": "O=C(NCC(F)(F)C(F)F)c1ccncc1", "Percent Effect": -18.96}
{"smiles": "Cn1cccc1C(=O)N1CCc2ncc(Cn3cccn3)n2CC1", "Percent Effect": -10.36}
{"smiles": "CCc1nc(CN2CCCN(C(=O)C(C)n3ccnc3)CC2)cs1", "note": "(stereo not given)", "Percent Effect": 0.184}
{"smiles": "Cn1nc(C2CCNCC2)c2c(C(=O)NC3CC3)cc(C3CC3)nc21", "Percent Effect": 128.7}
{"smiles": "O=C(O)C(F)(F)F.O=C(c1cnccn1)N1CCO[C@H]2[C@H](OCc3cccnc3)CC[C@@H]21", "Percent Effect": -4.658}
{"smiles": "NS(=O)(=O)CCN1CCOC(c2ccc(Cl)cc2)C1", "note": "(stereo not given)", "Percent Effect": -9.973}
{"smiles": "COC(C)(C)CC(C)NC(=O)NC1CCN(Cc2ccccn2)CC1", "note": "(stereo not given)", "Percent Effect": 2.912}
{"smiles": "Cc1nc(CN2C(=O)CCC23CCN(Cc2ccco2)CC3)cs1", "Percent Effect": 111.9}
{"smiles": "Cn1cc(CCNC(=O)C2(c3cccc(Cl)c3)CC2)cn1", "Percent Effect": 11.84}
{"smiles": "COc1cc(N2CCC3(CCCN(Cc4ccccn4)C3)C2)ncn1.O=C(O)C(F)(F)F", "note": "(stereo not given)", "Percent Effect": 109.9}
{"smiles": "Cc1noc(C)c1CNC(=O)N1CCN(CC2CC2)CC1", "Percent Effect": -3.03}
{"smiles": "CN1CC(=O)N(C2CCCNC2)Cc2c(NC3CCC3)ncnc21", "note": "(stereo not given)", "Percent Effect": 103.9}
{"smiles": "OC1(CN2CCCC2)COCCN(c2ncnc3[nH]ccc23)C1", "note": "(stereo not given)", "Percent Effect": 7.822}
{"smiles": "CC(C)c1nc(C(=O)N2C[C@H](C(C)C)[C@@H](N)C2)cs1", "Percent Effect": -1.889}
{"smiles": "Cc1noc2ncc(C(=O)N3CCCC(n4ccnc4C)C3)cc12", "note": "(stereo not given)", "Percent Effect": -5.392}
{"smiles": "CCN(CC)CCn1ccnc1-c1cccc(O)c1", "Percent Effect": 9.33}
{"smiles": "N#Cc1ccc(CN2CCOCC2)cc1", "Percent Effect": 91.68}
{"smiles": "CS(=O)(=O)c1ccccc1C(=O)NCCCN1CCc2ccccc2C1", "Percent Effect": 5.39}
{"smiles": "Cc1ccsc1-c1nc(CN(C)Cc2cc[nH]n2)c(C)o1", "Percent Effect": 11.99}
{"smiles": "Cc1cc(-c2ccc(=O)n(C3CCN(S(C)(=O)=O)CC3)n2)c(C)o1", "Percent Effect": 123.5}
{"smiles": "CCc1c(O)n(C(C)CC)c(SCC(=O)c2ccccc2)nc1=O", "note": "(stereo not given)", "Percent Effect": 125.3}
{"smiles": "CCC(CC)C(=O)NS(=O)(=O)CCc1ccccc1", "Percent Effect": -5.917}
{"smiles": "COC(=O)CCc1c(C)nc2cc(O)nn2c1C", "Percent Effect": 10.93}
{"smiles": "CC(=O)NC1CCN(c2ccc(C#N)cc2C(F)(F)F)CC1", "Percent Effect": 29.91}
{"smiles": "CN(C(=O)CN1CCCC1c1cnn(C)c1)C1(C#N)CCCCC1", "note": "(stereo not given)", "Percent Effect": 17.82}
{"smiles": "O=C(NCc1ccccc1)N1CCC(Oc2ncccc2Cl)CC1", "Percent Effect": 6.296}
{"smiles": "CC(C)C(C)(C#N)NC(=O)CN1CCCN(Cc2ccccc2F)CC1", "note": "(stereo not given)", "Percent Effect": 1.272}
{"smiles": "COCCN1CCc2cc(C(=O)O)c(-c3ccoc3)nc2CC1.O=C(O)C(F)(F)F.O=C(O)C(F)(F)F", "Percent Effect": -9.804}
{"smiles": "O=C(NCCc1csc(N2CCCC2)n1)N(C1CCCC1)C1CC1", "Percent Effect": -4.119}
{"smiles": "O=C(O)C(F)(F)F.O=C(c1ccncc1)N1CCCn2nnc(COCCO)c2C1", "Percent Effect": 26.37}
{"smiles": "COCC(=O)N1CCc2[nH]c(=O)ccc2C1", "Percent Effect": -6.404}
{"smiles": "COc1ccc(Cl)cc1NCC(=O)N(Cc1ccncc1)C1CC1", "Percent Effect": 10.17}
{"smiles": "CCCN1C[C@H]2CC[C@@H]1CN(Cc1ccc(-n3cccn3)cc1)C2", "Percent Effect": 12.23}
